Our source for the log2 fold change values is the supplement of paper PMC10849652.

The full data set covers some 7,900 targets. This sample favours those with a hit. About 0.6% of all pairs of compound and target were hits. Values without a mark were called inactive.

Chain of UniProt P13473 (P13473 whole entry, looked up): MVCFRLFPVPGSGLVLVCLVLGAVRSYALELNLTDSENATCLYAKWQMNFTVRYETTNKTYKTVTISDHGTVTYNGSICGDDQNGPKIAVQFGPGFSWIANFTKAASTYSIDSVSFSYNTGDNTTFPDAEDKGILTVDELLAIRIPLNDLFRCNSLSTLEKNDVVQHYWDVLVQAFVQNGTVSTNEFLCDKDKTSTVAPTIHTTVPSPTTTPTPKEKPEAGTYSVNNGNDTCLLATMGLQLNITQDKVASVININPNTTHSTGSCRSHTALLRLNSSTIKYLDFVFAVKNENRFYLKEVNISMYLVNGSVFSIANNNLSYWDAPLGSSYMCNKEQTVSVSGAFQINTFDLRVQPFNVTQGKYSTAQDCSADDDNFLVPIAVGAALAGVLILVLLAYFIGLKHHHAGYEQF
Chain of UniProt Q03252 (Q03252 whole entry, looked up): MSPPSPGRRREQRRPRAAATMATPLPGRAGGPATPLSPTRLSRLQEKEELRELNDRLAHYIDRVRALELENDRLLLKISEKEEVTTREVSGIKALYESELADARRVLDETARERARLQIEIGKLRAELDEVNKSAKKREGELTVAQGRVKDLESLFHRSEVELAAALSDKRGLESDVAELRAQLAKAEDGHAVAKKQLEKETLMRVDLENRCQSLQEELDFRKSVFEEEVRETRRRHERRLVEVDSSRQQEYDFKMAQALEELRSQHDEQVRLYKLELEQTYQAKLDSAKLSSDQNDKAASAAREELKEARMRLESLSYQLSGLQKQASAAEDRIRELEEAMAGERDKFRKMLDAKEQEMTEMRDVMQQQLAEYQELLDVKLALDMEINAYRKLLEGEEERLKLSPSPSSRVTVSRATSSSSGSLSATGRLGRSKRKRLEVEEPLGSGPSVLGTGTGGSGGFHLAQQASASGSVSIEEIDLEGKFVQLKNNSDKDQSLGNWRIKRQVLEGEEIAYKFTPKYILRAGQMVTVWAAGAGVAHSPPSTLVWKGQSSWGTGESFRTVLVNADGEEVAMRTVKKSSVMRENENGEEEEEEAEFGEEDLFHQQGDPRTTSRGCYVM
Chain of UniProt P50851 (P50851 whole entry, looked up): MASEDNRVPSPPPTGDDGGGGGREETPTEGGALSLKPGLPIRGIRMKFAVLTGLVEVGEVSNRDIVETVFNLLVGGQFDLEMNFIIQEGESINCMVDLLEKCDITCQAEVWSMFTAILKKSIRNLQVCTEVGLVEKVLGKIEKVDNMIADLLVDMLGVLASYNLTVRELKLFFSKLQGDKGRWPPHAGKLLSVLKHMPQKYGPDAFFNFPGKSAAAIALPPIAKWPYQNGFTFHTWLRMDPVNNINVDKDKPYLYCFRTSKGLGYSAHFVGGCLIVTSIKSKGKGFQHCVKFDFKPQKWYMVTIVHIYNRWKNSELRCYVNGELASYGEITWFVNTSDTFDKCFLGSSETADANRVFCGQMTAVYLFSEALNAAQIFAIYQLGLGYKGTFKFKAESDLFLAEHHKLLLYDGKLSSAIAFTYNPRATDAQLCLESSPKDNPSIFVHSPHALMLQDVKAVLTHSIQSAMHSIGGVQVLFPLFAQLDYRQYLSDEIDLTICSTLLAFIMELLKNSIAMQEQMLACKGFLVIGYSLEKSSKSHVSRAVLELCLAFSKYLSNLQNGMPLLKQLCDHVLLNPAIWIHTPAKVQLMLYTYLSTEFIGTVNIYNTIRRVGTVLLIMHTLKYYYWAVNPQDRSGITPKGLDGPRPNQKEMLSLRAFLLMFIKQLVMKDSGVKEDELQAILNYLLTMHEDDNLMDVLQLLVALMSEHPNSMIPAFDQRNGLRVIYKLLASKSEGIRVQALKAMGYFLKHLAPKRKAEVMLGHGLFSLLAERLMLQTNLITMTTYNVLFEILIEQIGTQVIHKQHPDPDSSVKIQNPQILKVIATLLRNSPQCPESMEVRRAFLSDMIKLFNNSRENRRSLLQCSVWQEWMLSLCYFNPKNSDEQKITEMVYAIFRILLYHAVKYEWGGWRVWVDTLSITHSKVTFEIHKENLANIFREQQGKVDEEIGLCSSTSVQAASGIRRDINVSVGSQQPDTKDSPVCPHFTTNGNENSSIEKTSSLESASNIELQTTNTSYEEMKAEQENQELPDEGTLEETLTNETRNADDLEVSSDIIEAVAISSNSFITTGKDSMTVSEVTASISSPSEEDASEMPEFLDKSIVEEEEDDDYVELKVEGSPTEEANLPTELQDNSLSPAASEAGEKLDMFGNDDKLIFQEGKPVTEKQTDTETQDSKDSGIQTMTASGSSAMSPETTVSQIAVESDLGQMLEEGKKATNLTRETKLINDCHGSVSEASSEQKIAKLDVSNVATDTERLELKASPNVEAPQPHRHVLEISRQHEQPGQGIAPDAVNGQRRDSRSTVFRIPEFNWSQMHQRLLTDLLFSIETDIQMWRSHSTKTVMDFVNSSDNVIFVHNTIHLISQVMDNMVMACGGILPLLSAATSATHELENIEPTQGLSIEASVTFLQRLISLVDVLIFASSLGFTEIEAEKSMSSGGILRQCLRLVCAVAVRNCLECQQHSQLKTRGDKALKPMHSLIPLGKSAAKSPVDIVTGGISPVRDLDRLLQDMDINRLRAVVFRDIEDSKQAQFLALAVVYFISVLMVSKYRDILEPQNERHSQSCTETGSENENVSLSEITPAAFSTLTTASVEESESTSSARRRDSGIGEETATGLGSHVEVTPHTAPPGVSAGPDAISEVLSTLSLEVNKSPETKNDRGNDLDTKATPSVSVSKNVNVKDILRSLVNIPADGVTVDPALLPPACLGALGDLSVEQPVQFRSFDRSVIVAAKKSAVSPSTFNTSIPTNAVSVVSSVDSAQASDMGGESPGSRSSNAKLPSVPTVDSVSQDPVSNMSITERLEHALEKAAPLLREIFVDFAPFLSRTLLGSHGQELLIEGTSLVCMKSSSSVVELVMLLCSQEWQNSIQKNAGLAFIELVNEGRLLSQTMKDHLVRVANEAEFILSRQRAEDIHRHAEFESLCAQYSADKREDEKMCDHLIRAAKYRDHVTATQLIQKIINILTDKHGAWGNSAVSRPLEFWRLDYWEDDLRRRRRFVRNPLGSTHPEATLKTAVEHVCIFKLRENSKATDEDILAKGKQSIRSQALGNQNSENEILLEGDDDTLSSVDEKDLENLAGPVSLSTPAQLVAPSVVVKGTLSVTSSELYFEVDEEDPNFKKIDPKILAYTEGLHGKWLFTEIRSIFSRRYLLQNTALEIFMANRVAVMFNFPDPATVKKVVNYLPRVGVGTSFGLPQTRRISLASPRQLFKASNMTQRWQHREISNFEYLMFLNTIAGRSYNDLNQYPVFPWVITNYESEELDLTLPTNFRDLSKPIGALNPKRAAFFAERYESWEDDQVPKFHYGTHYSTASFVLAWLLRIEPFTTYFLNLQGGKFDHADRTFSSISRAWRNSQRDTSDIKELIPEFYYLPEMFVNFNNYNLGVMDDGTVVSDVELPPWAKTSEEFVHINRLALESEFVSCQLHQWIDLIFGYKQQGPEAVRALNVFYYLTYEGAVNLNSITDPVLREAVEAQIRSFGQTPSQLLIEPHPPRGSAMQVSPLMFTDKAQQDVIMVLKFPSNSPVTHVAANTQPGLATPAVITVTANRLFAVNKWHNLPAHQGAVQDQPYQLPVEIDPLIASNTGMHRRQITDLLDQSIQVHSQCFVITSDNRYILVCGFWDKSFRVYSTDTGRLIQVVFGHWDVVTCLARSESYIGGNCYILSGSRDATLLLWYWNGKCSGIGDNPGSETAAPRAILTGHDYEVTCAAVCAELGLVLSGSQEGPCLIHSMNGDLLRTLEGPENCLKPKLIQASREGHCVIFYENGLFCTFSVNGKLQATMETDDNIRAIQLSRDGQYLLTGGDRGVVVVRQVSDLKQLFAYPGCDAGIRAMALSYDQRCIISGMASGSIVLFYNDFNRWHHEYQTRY
Chain of UniProt Q8NC56 (Q8NC56 whole entry, looked up): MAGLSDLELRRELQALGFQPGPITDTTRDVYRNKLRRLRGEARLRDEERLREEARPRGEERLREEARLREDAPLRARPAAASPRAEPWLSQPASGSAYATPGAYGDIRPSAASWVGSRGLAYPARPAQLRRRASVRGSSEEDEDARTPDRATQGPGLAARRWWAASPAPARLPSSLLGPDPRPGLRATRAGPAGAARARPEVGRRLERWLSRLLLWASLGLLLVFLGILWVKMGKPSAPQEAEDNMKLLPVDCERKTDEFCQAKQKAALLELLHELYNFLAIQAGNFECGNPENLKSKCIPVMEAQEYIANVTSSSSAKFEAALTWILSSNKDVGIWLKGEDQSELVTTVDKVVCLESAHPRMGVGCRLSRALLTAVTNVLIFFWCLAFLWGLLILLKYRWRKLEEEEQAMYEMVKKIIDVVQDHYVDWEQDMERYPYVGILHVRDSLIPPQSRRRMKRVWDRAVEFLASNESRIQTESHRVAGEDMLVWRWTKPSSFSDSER
Chain of UniProt P49137 (P49137 whole entry, looked up): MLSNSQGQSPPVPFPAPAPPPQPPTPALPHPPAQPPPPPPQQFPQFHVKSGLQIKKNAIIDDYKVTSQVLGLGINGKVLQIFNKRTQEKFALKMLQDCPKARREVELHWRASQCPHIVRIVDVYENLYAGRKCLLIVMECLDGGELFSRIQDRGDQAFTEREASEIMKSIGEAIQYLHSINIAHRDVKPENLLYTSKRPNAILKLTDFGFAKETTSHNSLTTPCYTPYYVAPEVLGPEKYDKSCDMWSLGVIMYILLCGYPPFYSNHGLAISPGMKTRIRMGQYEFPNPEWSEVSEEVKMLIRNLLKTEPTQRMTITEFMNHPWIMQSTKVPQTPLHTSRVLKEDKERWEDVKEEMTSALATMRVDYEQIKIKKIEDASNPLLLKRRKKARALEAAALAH
Chain of UniProt O95372 (O95372 whole entry, looked up): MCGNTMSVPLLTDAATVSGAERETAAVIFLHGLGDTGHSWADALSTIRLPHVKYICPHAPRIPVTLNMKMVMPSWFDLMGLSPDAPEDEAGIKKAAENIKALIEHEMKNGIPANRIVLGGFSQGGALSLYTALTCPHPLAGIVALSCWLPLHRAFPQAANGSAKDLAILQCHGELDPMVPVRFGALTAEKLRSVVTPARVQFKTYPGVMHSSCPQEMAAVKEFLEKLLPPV

Compound in this test: C1=CC=C(C=C1)[C@H](COC2=CC3=C(C=C2)NC(=O)N3)NC(=O)C4=CC=CN(C4=O)CC5=CC(=C(C=C5)F)F
The test can be described thus: log2 fold change, soluble protein after heating vs DMSO (PISA); higher = thermal stabilisation; K562 cells, 10 uM, 30 min; active = over 0.2 and 3.5 SD of the protein, either way, in both replicates (recomputed). In outline:
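Aliquots of K562 cells (2×10^6 cells/mL) treated with 10 μM compound for 30 min were heated for 3 min over 48°C-58°C. After pooling and extraction in PBS with 0.5% NP-40 at 4°C, soluble protein from a 21,000xg, 90 min spin was quantified by TMTpro 16plex LC-MS/MS with channel sums equalised. Thermal stability is expressed against control samples, from duplicates, as a log2 fold change.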
For the target KCTD2 (UniProt Q14681), the log2 fold change is 0.008.
The result for MED8 isoform 2 (UniProt Q96G25) reads 0.011; that for KDM5D isoform 3 (UniProt Q9BY66), 0.2.
Regarding KTN1 (UniProt Q86UP2), the log2 fold change is 0.005.
The result for IGF2BP2 (UniProt Q9Y6M1) reads 0.122; that for ITM2C (UniProt Q9NQX7), -0.077; that for MASTL (UniProt Q96GX5), 0.047.
The result for LMNB2 (UniProt Q03252) reads 0.04.
The result for KIF3A (UniProt Q9Y496) reads 0.027; that for IGF2R (UniProt P11717), 0.013.
For MAGEA9 (UniProt P43362), the log2 fold change is 0.046.
Turning to LONP2 (UniProt Q86WA8), the log2 fold change was -0.036.
The result for MFN2 (UniProt O95140) reads 0.01; that for MGST3 (UniProt O14880), 0.046.
Take MDN1 (UniProt Q9NU22): the log2 fold change was -0.08.
The result for KDM3B (UniProt Q7LBC6) reads -0.013.
With LRBA (UniProt P50851), the log2 fold change was -0.016.
For MAPKAPK2 (UniProt P49137) the value was -0.047; for KIF13A (UniProt Q9H1H9), 0.022; for LAMP2 (UniProt P13473), 0.022.
Turning to MFF (UniProt Q9GZY8), the log2 fold change was -0.013.
On to METTL18 (UniProt O95568), for which the log2 fold change was 0.
The result for LDLR (UniProt P01130) reads -0.037; that for LAMP2 isoform 2 (UniProt P13473), 0.051; that for LIAS (UniProt O43766), 0.001.
For MED7 (UniProt O43513), the log2 fold change is -0.049.
LUC7L3 (UniProt O95232): the log2 fold change was 0.002.
With MBLAC1 (UniProt A4D2B0), the log2 fold change was -0.019.
As to INPP5B (UniProt P32019), the log2 fold change is -0.067.
For MCL1 (UniProt Q07820) the value was -0.013; for MAP2K3 isoform 3 (UniProt P46734), -0.091.
For LARP4B (UniProt Q92615) the value was -0.003; for LTN1 isoform 3 (UniProt O94822), -0.058.
The result for LYPLA2 (UniProt O95372) reads 0.033; that for LNPEP (UniProt Q9UIQ6), 0.066; that for MFN1 (UniProt Q8IWA4), 0.058.
In the case of LMBRD1 (UniProt Q9NUN5), the log2 fold change was 0.013.
The result for LEMD2 (UniProt Q8NC56) reads -0.031.
